The source of these data is PubChem BioAssay (NCATS).

Values joined by “and” are separate entries in the source; they are usually repeats but may differ in a detail not shown here. Identical values can stand only once. Results filed as inconclusive are left out. Active and inactive are the calls of the source. Calls come from the whole dose curve; as a rule, active = well fitted inhibition curve with a large enough effect in the main read-out, with a control signal flat (not every such curve was filed as active); inconclusive = small, poorly fitted or top-dose-only effect, or effect the other way, or a change in a side signal; inactive = no such curve, though single readings can be large or run the other way.

The nature of this assay: Nrf2 qHTS screen for inhibitors: Validation (AID 493153).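 For activity change, negative = inhibition: A549 cells with ARE-driven firefly luciferase reporter reporting Nrf2 activity; % of control where 0% means no effect.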 The conditions noted are these: A549 ARE-Fluc reporter, 18-24 h; Potency: luciferase luminescence; viability change: measured here: cytotoxicity max response; luciferase luminescence, at 46.1 µM (top of the series); activity change, negative = inhibition: at the top concentration. From the text:
NIH Molecular Libraries Probe Production Network [MLPCN] NIH Chemical Genomics Center [NCGC] MLPCN Grant: R03-MH092170-01 Assay Provider: Shyam Biswal, Johns Hopkins University Assay Overview: Nrf2 is a transcription factor that maintains cellular redox homoestasis and protects cells from xenobiotics. Nrf2 binds to the antioxidant response element (ARE) to induce gene expression of a broad spectrum of genes that encode for antioxidants. […] Finding a small molecule that act as an inhibitor of Nrf2 function would represent a novel therapeutic target that could lead to improvement in survival of patients undergoing chemo- and/or radio- therapy. 1. Shibata, T., et al., Genetic Alteration of Keap1 Confers Constitutive Nrf2 Activation and Resistance to Chemotherapy in Gallbladder Cancer. Gastroenterology, 2008. 2. Sjoblom, T., et al., The consensus coding sequences of human breast and colorectal cancers. Science, 2006. 314(5797): p. 268-74.
Assay Protocol Summary: A concentration-response assay was performed with A549 ARE_Fluc cells which are suspended in 5% FBS OPTI-MEM. Five uL were dispensed into 1536-well white TC-treated plate using the Kalypsys dispenser to achieve a density of 5000 cells/well in all columns except column 1. The plate is incubated at 37deg C at 5% CO2 for 2 hours before 23 nL of compounds are added with the Kalypsys pin tool equipped with a 1,536-pin array containing 10-nL slotted pins (FP1S10, 0.457-mm diameter, 50.8 mm long; V&P Scientific). The control compounds Budesonide and Staurosporine are both added at a concentration of 2mM and Budesonide is also added as a 1:10 titration, starting at 200uM, to achieve dose-response. After an 18-24 hour incubation at 37deg C at 5% CO2, 5ul of medium is added to column 1. Afterwards 1ul of 5x of CellTiter-Fluor (Promega) is added to every well. The plate is then incubated at 37deg C at 5% CO2 for 30 minutes before they are read on the ViewLux (Perkin Elmer) for a fluorescent read Ex=405(10)/Em=525(10) for a 3 second exposure, 2x binning, and high gain. Then 3 uL of 3x BugLite is dispensed into all wells and the plate is incubated at ambient room temperature for 15 minutes. Afterwards another ViewLux read is performed using the clear filter to get a luminescent read with the settings of 40 second exposure, 2x binning, and high gain. Cytotoxicity is assessed through the first fluorescent read and then biochemical activity against Nrf2 is measured in the luminescent read.
Background: qHTS replaces the single test concentration by a dilution series.
Consider `N#C/C(=C\c1ccc(O)c(O)c1)C(=O)NCCCc1ccccc1`, for which the viability change was -10.3% and the “activity change, negative = inhibition” value was -9.9% (inactive).
For `CC(C)NC[C@H](O)COc1cccc2[nH]ccc12`, the “activity change, negative = inhibition” value was -8.65% (inactive) and the viability change is -1.79%.
In the same order, the values of `NC(=O)C(=O)O` are -16.7% (inactive) and 4.28%.
Taken in the same sequence, the figures for `S=C(S)OC1CC2CC1C1CCCC21` (stereo not given) were 4.91% (inactive) and 5.78%.
As for `CCCCN1CCC(n2c(=O)[nH]c3ccccc32)CC1`, the “activity change, negative = inhibition” value was 0.17% (inactive) and the viability change was -4.5%.
Turning to `C[N+](C)(C)CCOP(=O)(O)OP(=O)([O-])OC[C@H]1O[C@@H](n2ccc(N)nc2=O)[C@H](O)[C@@H]1O`, the viability change was found to be 2.92% and the “activity change, negative = inhibition” value was -1.98% (inactive).
In the same order, the values of `Cc1ccc(O)c(N=Nc2ccccc2)n1` are 0.002% and 43.2% (inactive).
Taken in the same sequence, the figures for `O=C(Nc1cccc(C(=O)Nc2ccc(S(=O)(=O)O)c3cc(S(=O)(=O)O)cc(S(=O)(=O)O)c23)c1)Nc1cccc(C(=O)Nc2ccc(S(=O)(=O)O)c3cc(S(=O)(=O)O)cc(S(=O)(=O)O)c23)c1` were -3.71% and 4.67% (inactive).
In the same order, the values of `N#C/C(=C\c1ccc(O)c(O)c1)C(=O)NCc1ccccc1` are -19.8% and 9.83% (inactive).
Turning to `COc1ccc2c(c1)CCC1C2CC[C@@]2(C)C1CC[C@@H]2NCCCCCCN1C(=O)CCC1=O` (stereo not given in full), the viability change was 2.91% and the “activity change, negative = inhibition” value is 15.5% (inactive).
In the same order, the values of `OC[C@H]1O[C@@H](n2cnc3c(NC4CCCC4)ncnc32)[C@H](O)[C@@H]1O` are -2.89% and -12.9% (inactive).
Take `CCNC(=O)[C@H]1O[C@@H](n2cnc3c(N)nc(NCCc4ccc(CCC(=O)O)cc4)nc32)[C@H](O)[C@@H]1O`: the “activity change, negative = inhibition” value is -7.08% (inactive) and the viability change worked out at 0.951%.
In the same order, the values of `CN1CC(=O)N/C1=N/C(=O)Nc1cccc(Cl)c1` are 15% (inactive) and -1.94%.
In the same order, the values of `CN1[C@@H](CC(=O)c2ccccc2)CCC[C@H]1C[C@H](O)c1ccccc1` are 1.11% (inactive) and -11%.
Take `O=C(/C=C/c1ccc(O)c(O)c1)OCCc1ccccc1`: the “activity change, negative = inhibition” value was 4.73% (inactive) and the viability change was -1.73%.
In the same order, the values of `C=C[C@H]1CN2CC[C@@H]1C[C@@H]2[C@@H](O)c1ccnc2ccc(OC)cc12` are -3.85% (inactive) and -1.39%.
Take `C[N+]1(C)C2CC(OC(=O)[C@H](CO)c3ccccc3)CC1C1OC12` (stereo not given in full): the viability change is 3.14% and -2.67%; the Potency entry was “inactive”.
`COc1cc(SC)ccc1C(=O)N1CCC(Cc2ccccc2)CC1`: the viability change was determined as 1.59% and the “activity change, negative = inhibition” value was 2.45% (inactive).
In the same order, the values of `CN(C)CCCO[C@@H]1[C@H]2OC(C)(C)O[C@H]2O[C@@H]1[C@H](O)CO` are 3.16% and 1.81% (inactive).
In the same order, the values of `CC(=O)/C=C1\C(=O)N(C)c2ccccc21` are -4.33% and -13.7% (inactive).
